About 83,000 compounds went through this panel and 20% of them were active in at least one assay; those are over-represented in the sample as a whole.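 Values shown are percent growth following 48 h exposure of cells in 96-well plates to a single concentration of compound; below 10 was considered active.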 A number with no mark means an inactive call. The source made the active and inactive calls.
How the values were obtained:
Experiment in all cases: NCI-60 one-dose screen, 48 h (100 = growth as untreated, 0 = no growth, -100 = all killed)
Conditions in all cases: 10 µM
RPMI-8226 leukemia = test system: RPMI-8226 leukemia
OVCAR-5 ovarian = test system: OVCAR-5 ovarian
SK-OV-3 ovarian = test system: SK-OV-3 ovarian
OVCAR-3 ovarian = test system: OVCAR-3 ovarian
HS 578T breast = test system: HS 578T breast
NCI/ADR-RES ovarian = test system: NCI/ADR-RES ovarian
T-47D breast = test system: T-47D breast
IGROV1 ovarian = test system: IGROV1 ovarian
OVCAR-4 ovarian = test system: OVCAR-4 ovarian
OVCAR-8 ovarian = test system: OVCAR-8 ovarian

| Structure (SMILES) | growth (RPMI-8226 leukemia) | growth (OVCAR-5 ovarian) | growth (SK-OV-3 ovarian) | growth (OVCAR-3 ovarian) | growth (HS 578T breast) | growth (NCI/ADR-RES ovarian) | growth (T-47D breast) | growth (IGROV1 ovarian) | growth (OVCAR-4 ovarian) | growth (OVCAR-8 ovarian) |
| --- | --- | --- | --- | --- | --- | --- | --- | --- | --- | --- |
| c1ccc([C@H]2CN3CCSC3=N2)cc1 | 110% | 87.2% | 107% | 111% | 85.7% | 103% | 99.6% |  |  |  |
| O=C(CCCCC[P+](c1ccccc1)(c1ccccc1)c1ccccc1)NC(COC(=O)C(Cl)Cl)(COC(=O)C(Cl)Cl)COC(=O)C(Cl)Cl | 83.3% | 98.6% | 94.3% | 103% | 110% | 114% | 90.8% | 100% |  |  |
| Cc1nc2ccc(CN(C)c3ccc(C(=O)N[C@@H](CCC(=O)O)C(=O)O)s3)cc2c(=O)[nH]1 | 56.6% | 67.6% | 55.3% | 57.3% | 73.2% | 43.8% | 55.4% | 71.8% |  |  |
| Cc1ccc2oc3nc(C)c(C(=O)NCc4ccccc4)cc3c(=O)c2c1 | 86.1% | 86.8% | 116% | 99.7% | 106% | 63.4% | 63.5% | 103% | 85.3% |  |
| COc1ccc(Nc2ncnc3c2c(SC)nn3-c2ccccc2)cc1 | 85.3% | 96.7% | 109% |  | 136% | 91.9% | 70.7% | 88.4% | 73.3% |  |
| COc1cccc(C2C3=C(COC3=O)N(CCO)c3cc(OC)ccc32)c1 (centres undefined) | 20.6% | 27.5% | 21.6% | -50% (active) | 15.5% | -12.5% (active) | 62.1% | 24.3% | 59.2% |  |
| O=C(CCCCCCC(=O)Nc1cccnc1)NO | -14.9% (active) | 60.8% | 78.9% | 25.1% | 34.6% | 2.65% (active) | -28.7% (active) | 31% | 16.1% |  |
| CC(C)N(CCNc1nc(C(Cl)(Cl)Cl)nc2cc(Cl)ccc12)C(C)C | 3.61% (active) | -11.1% (active) | -27.6% (active) | -37.5% (active) | 12% |  | 5.12% (active) | -38.4% (active) | 7.56% (active) |  |
| CCC(=O)N1C/C(=C/c2ccc(Br)cc2)C(=O)/C(=C/c2ccc(Br)cc2)C1 | -28.2% (active) | -22.8% (active) | -30.6% (active) | -62.6% (active) | 9.3% (active) | 10.2% | 13% | -67.6% (active) | -0.254% (active) |  |
| COc1ccc(-c2cc(/C=C/C(=O)c3cc(OC)c(OC)c(OC)c3)[nH]n2)cc1OC | -39.1% (active) | 17.5% | 39.3% | -17.5% (active) | 71% | 12.3% | -14% (active) | -9.4% (active) | -51.6% (active) |  |
| CCCCN(CCCC)CCCCCCCCC(O)c1cc2ccccc2c2ccccc12 (centres undefined) | -7.55% (active) | 74.8% | 80.7% |  | 73.7% | 54.6% | 31.7% | 44.8% | 46.2% |  |
| Cc1ccc(NC(=O)CSc2nc3ccccc3c(=O)n2CCc2ccccc2)c(C(=O)O)c1 |  | 111% | 93.6% | 115% | 106% | 118% | 96.2% | 94.1% | 103% | 100% |
| CN(C)C(=S)N/N=C\C=N/NC(=S)N(C)C | 0.534% (active) | 95.2% | 49.9% | 9.87% (active) | 74.5% | 51.3% | 15% | -59.4% (active) | -36.5% (active) |  |
| O=C1ON=[N+](c2ccc(Cc3ccc([N+]4=NOC(=O)C4CN4CCOCC4)cc3)cc2)C1CN1CCOCC1 (centres undefined) | 60.5% |  | 88% | 89.1% | 64% | 63.4% | 56.1% | 62.3% | 53.9% |  |
| Nc1nc(N)c(NC(=O)CNc2ccc(C(=O)O)cc2)c(N)n1 | 98% | 108% | 107% | 118% | 103% | 123% | 94.6% | 118% | 104% |  |
| CSc1nn(-c2ccccc2)c2ncnc(Oc3ccc(C)cc3)c12 | 92.4% | 92.5% | 75.2% | 98.1% | 85.9% | 93.4% | 83.4% | 92.7% | 9.15% (active) |  |

| Structure (SMILES) | growth (RPMI-8226 leukemia) | growth (OVCAR-5 ovarian) | growth (SK-OV-3 ovarian) | growth (OVCAR-3 ovarian) | growth (HS 578T breast) | growth (NCI/ADR-RES ovarian) | growth (T-47D breast) | growth (IGROV1 ovarian) | growth (OVCAR-4 ovarian) | growth (OVCAR-8 ovarian) |
| --- | --- | --- | --- | --- | --- | --- | --- | --- | --- | --- |
| CCCCCCCCCCCCCCCCCCOCC(COCCOCC[N+]1(CCCCCC(=O)[O-])CCCC1)Oc1ncccn1 (centres undefined) | 2.22% (active) | -0.76% (active) | 83.5% | 62.6% | 65.6% | 108% | 42.3% | -15.2% (active) |  |  |
| CC/C(C)=C(\C)C(=O)O | 107% | 112% | 91.9% | 105% | 100% | 108% | 100% | 104% | 118% |  |
| CCOC1(OCC)OC(c2ccccc2)=C(C#N)C(/C=C\c2ccccc2)C1(OCC)OCC (centres undefined) | 44.5% | 103% | 94.8% | 71.8% | 95.1% |  | 67.5% | 85.6% | 79.6% |  |
| COc1ccc(NC(=O)CSc2nc3ccccc3c(=O)n2CCc2ccccc2)cc1 |  | 101% | 75.5% | 90.4% | 51.2% | 85.2% | 93.3% | 82.3% | 97% | 60.7% |
| c1ccc(CO[C@H]2CO[C@H]3[C@@H]2OC[C@H]3OCc2ccccc2)cc1 |  | 99.6% | 96% | 111% | 109% | 106% | 93.7% | 92.3% | 111% | 107% |
| FC(F)(F)c1ccc(-c2cnc(-n3cc(COCCN4CCCCC4)nn3)nc2NC2CCCCCC2)cc1 | -29.1% (active) | 67.9% | 56.8% | 37.1% | 61.3% | 70.6% | 30.5% | 36.7% | 39.9% |  |
| COc1ccccc1CNCCN1C(=O)c2ccc3c4c(ccc(c24)C1=O)C(=O)N(CCNCc1ccccc1OC)C3=O | -67.7% (active) | -52.6% (active) | -79.6% (active) | -78.5% (active) |  | -62.6% (active) | -65.8% (active) | -72.5% (active) | -99.7% (active) |  |
| COc1ccc(N2C(=O)C3c4[nH]c5ccc(OCc6ccccc6)cc5c4C4CCC(C(C)C)CC4C3C2=O)cc1 (centres undefined) | 86.9% | 84.4% | 116% | 109% | 92.7% | 109% | 104% | 59.6% | 47.7% |  |
| COc1ccc2nc3ccccc3c(NCCNCC(C)O)c2c1 (centres undefined) | -1.19% (active) | 1.61% (active) | -3.44% (active) |  | 28.4% | 73.6% | -3.73% (active) | 4.2% (active) | 11.8% |  |
| Cc1ccc(-c2nc(/C=C3/C(=O)N(C)c4ccc(F)cc43)c3ccccn23)cc1 | 115% | 106% | 105% | 112% | 107% | 105% | 109% |  | 114% |  |
| CC(=O)n1c(-c2ccc(Cl)c(Cl)c2)cn(-c2ccc(Cl)cc2)c1=O | -10.9% (active) | 42.4% | 19.1% | 3.73% (active) | -15.5% (active) | 11.8% | -47.1% (active) | 4.07% (active) | 5.33% (active) |  |
| OCC1OC(n2cnc3c(N/N=C\c4ccccn4)ncnc32)C(O)C1O (centres undefined) |  | 43.3% | 11.7% | 24.3% | 14.5% |  | 25.4% | -6.53% (active) | 21.6% | 23.2% |
| O=c1[nH]c2ccc(Cl)cc2c2ccccc12 |  | 84.2% | 39.4% | 87% | 75.1% |  | 10.4% | 29.5% | -3.77% (active) | 77.5% |
| O=C(/C=C/c1cc2ccccc2[nH]c1=O)c1ccc2c(c1)OCO2 |  | 104% | 102% | 102% | 93.8% | 105% | 72.2% | 92.5% | 88% | 96.1% |
| COc1cc2c(cc1OCCCN1CCN(c3ncnc4ccccc34)CC1)N=CC1CCCN1C2=O (centres undefined) |  | 17.7% | 19.8% | -35.2% (active) | -57.6% (active) | 15.9% | 25% | -28.9% (active) | 4.86% (active) | -54.7% (active) |

From PubChem BioAssay (NCI)
